Experimental data as given in the supplement of paper PMC12632987.
Over roughly 1,800 sequences, “median log2 fold change of GCK-ALFA target abundance (FLAG IP / Myc IP barcode read proportion)” has its median near 0.14; the lowest 2% begin near -0.84. Only a selection was taken, and the lowest values are over-represented in it overall.

T1: TRAF2, Q12933
T1 chain: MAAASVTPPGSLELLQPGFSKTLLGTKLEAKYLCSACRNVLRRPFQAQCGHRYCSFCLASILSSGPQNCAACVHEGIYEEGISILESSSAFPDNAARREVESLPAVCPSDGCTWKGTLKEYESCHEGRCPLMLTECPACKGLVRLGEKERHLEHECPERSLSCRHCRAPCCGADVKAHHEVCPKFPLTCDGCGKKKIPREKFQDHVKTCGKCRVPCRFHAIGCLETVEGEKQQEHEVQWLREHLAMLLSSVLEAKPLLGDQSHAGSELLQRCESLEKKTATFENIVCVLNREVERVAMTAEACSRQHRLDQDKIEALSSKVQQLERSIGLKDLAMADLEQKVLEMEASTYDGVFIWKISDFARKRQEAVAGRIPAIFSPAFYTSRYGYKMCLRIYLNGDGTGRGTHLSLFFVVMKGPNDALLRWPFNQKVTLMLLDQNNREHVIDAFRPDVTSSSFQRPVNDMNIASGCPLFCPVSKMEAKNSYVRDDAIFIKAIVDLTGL

B1: traf2_out_11_155_669 (protein)
chain: EEKQKLNNELVNELTKVSDELKEKVIKILKEAAEKHPEHKEEIEKVIESSKTLSGTSFARKAAQLFKELGLEEEAKKVEELLEEAQKKMNEIYKKYEKKL
B2: traf2_out_17_178_1674 (protein)
chain: DKAAKRAEISALTDELIDLTEDTGTKLLALAEAEGTLTPEELALLRAALRSSSANTLLAVAEKLAPKLKTKAEAEALLKDFKEKKKELSKKIAEAYKEYE
B3: traf2_out_14_149_1231 (protein)
chain: SEEAKLLAAAAELTEKIAKTLEEVLKLLKEGKLEEAKKLLKESIEELEKESKKKGVTPSQLFQLEDLLELLEKDPEAAKKFAEEALARAKENADTLKEMA
B4: traf2_out_11_169_779 (protein)
chain: EEAEKNRKINDFALELNDKAKEKLKEEALKLAKEAGLDEEEIKKIFEENKNKSLSAVAAALIKYFESKGKEEEAAKVLEKYEELKDEINKKSSEFIKSLE
B5: traf2_out_1_158_912 (protein)
chain: DTKKKLMLSSVELVVKDAVESARENGDEETAKAIEELGEKIIELVKKLAIEEGKSVEEVIEEIDKLAAEFKAKADPETAAAIERLTRRVKSALRQVEKLM
B6: traf2_out_18_5_1953 (protein)
chain: SREEELKEALKSAERILSKKPEIEAEAKKLGVEELYKKAVEDFTRALENGEDLAKISTKHAEELAKKIGDPEKAEDLTYEIRRYVSAEYAKEVLEEMLKA
B7: traf2_out_20_8_2269 (protein)
chain: MSMEEKLARAADLILDAKDLVRAVIREVLADERAPAIAAEAAAAISVSVSADDTDADILLRIRERATEALTRLAERTGDPRLEEARARVAAALDAAAAAA
B8: traf2_out_6_156_2453 (protein)
chain: AAEAILERTEKEIEEGIKALAAAPEERKIAEINRIAGAFYRGLQALRAAGASLEELRAAAERLLETAEKKAKEAGLDERTRNLLLASLRAVADVALAAAA
B9: traf2_out_17_162_1558 (protein)
chain: SEIEKRWEKLKEELKELEKRVEALEKRLERLAELTPEEIRDLLVEASEVKRRALELAEEAEKLKEKIGEEEAQKLIDEANEIAERAQRIANTLYKALEKK
B10: traf2_out_18_167_1847 (protein)
chain: EEEIRKRREELSDRLVELSEVKRAARLALQALETDPSKVPAALAALREKAASIPELQPLVDAAEAALAAGDREGLRATLEKLIEKAQKLMNEVLKEYEAL
B11: traf2_out_6_156_2450 (protein)
chain: MIEEIFEKAVKEIEELIKKLAAAPESKKIAYINKIAGTFYKALQELRESGASLEEIEEFVERLLKKAEELANEAGLDEDTKNLLLSTLSAVGEVAIANAK
B12: traf2_out_17_162_1507 (protein)
chain: SPLEELRRRIEEELEELRRELERLEKKMENLKSMSKEELSDLLVEASEAKARALRLAELVREHREELGEEEAERLIREAEEIAERLQRIANEAYKELLKK
B13: traf2_out_3_89_2301 (protein)
chain: AAAEAAKIEAARARAERYARGFRKSARFVAKQMIADGMSLDTLRGVLEAARNALVEVFREELKEQGLSEETIEELVKELTEELEKIVEEILEEAEKKRAE
B14: traf2_out_13_95_1141 (protein)
chain: SAEVAAKINAIADRLLAEKDAILDELEAQLKAAGLLTPELRAALEAAKRSSISTAIHRLRELAERYPEARAALEAAIARLEALRREAGREVAEILKEEKE
B15: traf2_out_20_3_2084 (protein)
chain: KELEEEYKKHLEKAEKLLKEAAKLADPETAKKLEELIKRLKKSEELPYSDRLVVLSEVRREVLLLAQEAKAAGNEELAKILEEAAEEINRAMNLLMKMIE
B16: traf2_out_3_77_2274 (protein)
chain: SMKKEEIREKLDEATTLAIASLAVNAINNPEKAEEFREMARIVHRARAIAKEKGKEEELLPLIEEAKEAADKLNEGDESALEKLKEIVKKIGELAEKWEK
B17: traf2_out_17_60_1763 (protein)
chain: GPEEEKEELKREARRAIEEARRLVEEVRAKLAAGTLTASEAMDWLVELTEKRRELERLLEEAEKKGEEMEELKRELERAIEEVRRTMNEVGKHLLELLEA
B18: traf2_out_20_3_2204 (protein)
chain: SELEEELEKRLDAAEKLLKEAQKLADPETAKTLDALIARLKASRELSYDDRLVTLSAIRAEVLALAQAAKAAGNAELAAVLEAAADELQKAMNLVYKIIE
B19: traf2_out_17_162_1540 (protein)
chain: SETEEELRRLREELEELEEELRRLEEISKNLETLSKEELTDLLVEASELRRRALELAERLRRLEEETGSEEARRLRERAEEIAERLQRIANEIYKELEKK
B20: traf2_out_13_95_1086 (protein)
chain: SKEVNEKIMEIADEMMEQILATLDALAKQVAGDPELAAAVAEARRLAETRGVNEAIHKLRELAKANPEHAELLNAAIAEIEAIKKEASKKISELLKEEEE
B21: traf2_out_6_3_2525 (protein)
chain: SSESLRKDARKVLENMGITTAEQLLTLVTAEVNAVKKVASRPDFDRADVAGLRSVLALTRAMVEVAYEELPSVTEADKAEALALIADAEALVEAKAKELE
B22: traf2_out_3_89_2280 (protein)
chain: SMEEEEKIKEARENIETWIRGLRKSTRRVAEEMRKEGASLETIKGLIDSSATALLEAFKISLKDKGFDEETIEELVEEAKEELEKIREELKEEAEKAYEE
B23: traf2_out_13_95_1091 (protein)
chain: SKEVAEKINKIADEMLDKSLALLEKLLKIAEEKGKAVEEIKEAIDLAEYRSINEAIHKLEELAKKYPEFKEELEATIKEIRAIKREAGRKVAEILKEEKE
B24: traf2_out_13_95_1106 (protein)
chain: SAETAEKIMEIADEMLDKVEELLEKLLEIAKKKGKLEEEIQEALHLARYRSINEAIHLLKELAKKYPEFKEELEETIEKIEELIREAGRKVAEILKEEKE
B25: traf2_out_13_95_1104 (protein)
chain: SAETAEKIMKIADEMLDKVEKILEELLKIAKEKGKLEEEIKEALHLARYQSINEAIHKLKELAKKYPEFKEELEAAIKEIEALKKEAGRKVAEILKEEKK
B26: traf2_out_20_38_2033 (protein)
chain: SEEEEEKRRLEEAIEVANEAYDKYSARVAAWKAAGKTVEEIAEEAKEEVRRLLTEAGLEEEAEILIEDIDRALSSPEAERLIVRILARAEALVYQKKVNE
B27: traf2_out_11_104_646 (protein)
chain: LTREQAREFNDFAMEANDKAKELLQEVADFLESRGHEEEAAKVRAELAHPGSGVSTFKNLLEELLPKLDEESRAVAEKAIKELEELQKKVSDKLNELEKK
B28: traf2_out_20_3_2054 (protein)
chain: EELLKELEEEEKKLRELIEEIEKLVDPETAEELREALERVEKARKEGLEEYLVALSELRRLLLRLAEEARAAGKEEVAALLEEAAEAAQRAMNIVMKIIE
B29: traf2_out_18_117_1796 (protein)
chain: SELEKLQEEFEKTLKEFEEELEEAQRVATKLIEKYPKQLPEEAMDAIVEFGEVKRRVQQLVQEAKAHPNDVEKQKKLVEELKKLLEEMKEIKKKLEEILK

Target: T1, TRAF2, Q12933
Assay: median log2 fold change of GCK-ALFA target abundance (FLAG IP / Myc IP barcode read proportion) (log2 ratio); each designed protein is fused to an ALFA-tag nanobody in HEK293 cells to bring the named protein to FLAG-tagged glucokinase (GCK); Myc marks an untargeted standard; higher = target protein stabilised (more abundant)
Conditions: target protein: 3xFLAG-MCP-GCK-ALFA reporter; HEK293 landing pad (RPLP)
Method: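 LABEL-seq trans screen in HEK293 landing-pad cells. Each de novo designed 100-aa effector handle, binding the indicated effector (E3 ligase, DUB or autophagy protein), is fused to a constant NbALFA target handle and induced with 2 ug/mL doxycycline. A FLAG-MCP-GCK-ALFA target and a Myc-MCP standard reporter were transfected, and after 48 h circRNA barcodes were recovered by anti-FLAG and anti-Myc IP and sequenced. The value is the median across barcodes (at least 3 per design) of log2(FLAG/Myc read-proportion ratio), with the two transfection replicates pooled. Negative values mean degradation and positive values mean stabilisation of the target.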

Point of comparison: B4, “median log2 fold change” value 0.368. Against it:
- B1 — within 0.2 log units, 0.305
- B2 — lower, 0.0887
- B3 — within 0.2 log units, 0.24
- B5 — lower, 0.0872
- B6 — lower, -0.0294
- B7 — lower, 0.0236
- B8 — lower, -0.00113
- B9 — within 0.2 log units, 0.297
- B10 — within 0.2 log units, 0.224
- B11 — lower, 0.00905
- B12 — within 0.2 log units, 0.373
- B13 — lower, -0.974
- B14 — lower, -0.98
- B15 — lower, 0.118
- B16 — within 0.2 log units, 0.354
- B17 — lower, -0.0301
- B18 — lower, -0.756
- B19 — within 0.2 log units, 0.402
- B20 — lower, -0.0311
- B21 — lower, -0.025
- B22 — lower, 0.0329
- B23 — lower, -0.417
- B24 — lower, -0.553
- B25 — lower, -0.841
- B26 — lower, -0.971
- B27 — within 0.2 log units, 0.185
- B28 — higher, 0.588
- B29 — within 0.2 log units, 0.186
